# Test results reported in the supplement of paper PMC8371130.
# Where a name gives a salt, the structure may show the parent alone.
# System: HL-1
# Test: relative cell viability (CellTiter-Glo) vs DMSO control (% of DMSO control); higher = more viable cells
# In short: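 One day after HL-1 mouse atrial cardiomyocytes were plated (1000 cells per well, 384-well plates) with compounds at 40, 200, 1000 or 5000 nM in 0.01% DMSO, they were transferred to a hypoxic workstation at 1% O2. After 48 h there, the cells were reoxygenated for 24 h in a normal incubator, and comparison cells stayed in normoxia throughout the same time. Cell viability was quantified with CellTiter-Glo luminescence and normalised to vehicle-treated control cells.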
# [1] = oxygen condition: hypoxia 48 h (1% O2) + reoxygenation 24 h, 40 nM
# [2] = oxygen condition: hypoxia 48 h (1% O2) + reoxygenation 24 h, 200 nM
# [3] = oxygen condition: hypoxia 48 h (1% O2) + reoxygenation 24 h, 1000 nM
# [4] = oxygen condition: hypoxia 48 h (1% O2) + reoxygenation 24 h, 5000 nM
# [5] = oxygen condition: normoxia 72 h, 40 nM
# [6] = oxygen condition: normoxia 72 h, 200 nM
# [7] = oxygen condition: normoxia 72 h, 1000 nM
# [8] = oxygen condition: normoxia 72 h, 5000 nM
Compound,relative cell viability [1],relative cell viability [2],relative cell viability [3],relative cell viability [4],relative cell viability [5],relative cell viability [6],relative cell viability [7],relative cell viability [8]
Cn1c([N+](=O)[O-])cnc1COC(N)=O [Ronidazole],107,112,106,118,112,113,121,110
Cc1ncc(CO)c(CO)c1O [Pyridoxine hydrochloride],102,101,103,109,99.7,100,103,114
OC1(c2ccc(Cl)c(C(F)(F)F)c2)CCN(CCCC(c2ccc(F)cc2)c2ccc(F)cc2)CC1 [Penfluridol],96.8,107,96.7,116,97.8,100,104,120
C=CC(=O)N1CCC[C@@H](n2nc(-c3ccc(Oc4ccccc4)cc3)c3c(N)ncnc32)C1,98.9,96.6,101,102,101,90.2,90.5,102
Nc1nc(N)nc(-c2cc(Cl)ccc2Cl)n1 [Irsogladine],101,104,107,109,98.2,104,108,107
O=C1CN2Cc3c(ccc(Cl)c3Cl)N=C2N1 [Anagrelide HCl],97.6,98.7,97.5,108,99.8,100,105,111
Oc1ccc(OC2CCCCO2)cc1 (centres undefined) [Deoxyarbutin],103,104,107,113,103,102,113,109
CCCC(=O)Nc1ccc(OCC(O)CNC(C)C)c(C(C)=O)c1 (centres undefined) [Acebutolol HCl],102,108,107,114,104,107,106,116
CCN(CC)CCOC(=O)c1ccc(N)cc1 [Procaine],100,102,109,108,105,104,105,110
CCOc1ccc2ccccc2c1C(=O)N[C@@H]1C(=O)N2[C@@H]1SC(C)(C)[C@@H]2C(=O)O [nafcillin sodium monohydrate],92.6,104,105,109,99.1,101,103,107
O=c1[nH]c(=O)n([C@H]2C[C@H](O)[C@@H](CO)O2)cc1F [Floxuridine],49.5,40.7,31.4,17.4,46.1,41.5,28.6,16.3
CC/C(=C(\c1ccccc1)c1ccc(OCCN(C)C)cc1)c1ccccc1 [Tamoxifen Citrate],103,99.9,98.6,108,95.9,107,105,103
OC(CCN1CCCC1)(c1ccccc1)C1CCCCC1 (centres undefined) [Procyclidine HCl],93.1,89.9,85.4,29.9,101,97.7,82.5,30.6
O=C1[C@@H]2[C@H]3CC[C@H](C3)[C@@H]2C(=O)N1C[C@@H]1CCCC[C@H]1CN1CCN(c2nsc3ccccc23)CC1 [Lurasidone HCl],96.8,101,100,99.9,101,104,102,102
C=C1CC[C@H](O)C/C1=C/C=C1\CCC[C@]2(C)[C@@H]([C@H](C)/C=C/[C@H](C)C(C)C)CC[C@@H]12 [Vitamin D2],102,99.8,111,112,107,105,109,110
CCOC(=O)[C@H](CCc1ccccc1)N[C@@H](C)C(=O)N1[C@H](C(=O)O)C[C@@H]2CCC[C@@H]21 [Ramipril],100,115,113,123,112,105,117,116
CC(C)OC(=O)C(C)(C)Oc1ccc(C(=O)c2ccc(Cl)cc2)cc1 [Fenofibrate],103,105,108,110,103,97.9,97.5,112
COc1ccc2c(c1OC)C(=O)O[C@@H]2[C@H]1c2c(cc3c(c2OC)OCO3)CCN1C [Noscapine HCl],97.5,98,99.1,103,94.9,106,104,109
CC1(C)S[C@@H]2[C@H](NC(=O)[C@H](NC(=O)N3CCNC3=O)c3ccccc3)C(=O)N2[C@H]1C(=O)O [Azlocillin sodium salt],102,102,106,110,101,104,112,116

Compound,relative cell viability [1],relative cell viability [2],relative cell viability [3],relative cell viability [4],relative cell viability [5],relative cell viability [6],relative cell viability [7],relative cell viability [8]
CN(C)c1nc(N(C)C)nc(N(C)C)n1 [Altretamine],102,109,115,109,115,103,108,122
CN(C)[C@@H](CCOc1cccc2ccccc12)c1ccccc1 [Dapoxetine hydrochloride],96.3,102,99.8,89.2,101,103,104,76.3
CC1CC(OC(=O)C(O)c2ccccc2)CC(C)(C)C1 (centres undefined) [Cyclandelate],104,106,106,118,103,108,110,115
CC(C)NCC(O)COc1ccc(COCCOC(C)C)cc1 (centres undefined) [Bisoprolol],93.2,103,87.2,101,90.8,101,85.4,108
CN(C)CCOc1ccc(/C(=C(/CCCl)c2ccccc2)c2ccccc2)cc1 [Toremifene Citrate],104,103,108,108,103,99.5,105,108
C#Cc1cccc(Nc2ncnc3cc(OCCOC)c(OCCOC)cc23)c1 [Erlotinib HCl],114,107,105,124,112,123,112,113
CNS(=O)(=O)Cc1ccc2[nH]cc(CCN(C)C)c2c1 [Sumatriptan succinate],107,109,100,110,102,100,108,104
C[C@@H]1C[C@H]2[C@@H]3C[C@H](F)C4=CC(=O)C=C[C@]4(C)[C@@]3(F)[C@@H](O)C[C@]2(C)[C@@]1(O)C(=O)CO [Flumethasone],105,97.4,103,106,96.3,95.8,94.4,108
C#Cc1cccc(Nc2ncnc3cc(OCCOC)c(OCCO)cc23)c1,100,106,107,109,111,104,105,121
Nc1ccn([C@@H]2O[C@H](CO)[C@@H](O)[C@H]2O)c(=O)n1 [Cytidine],101,101,105,106,106,107,101,106
COc1ccc2[nH]c([S@@+]([O-])Cc3ncc(C)c(OC)c3C)nc2c1 [Esomeprazole sodium],94,93.2,106,106,94.1,96,100,114
CCNC(=O)CCC/C=C\C[C@@H]1[C@@H](/C=C/[C@@H](O)CCc2ccccc2)[C@H](O)C[C@@H]1O [Bimatoprost],104,107,108,105,104,101,105,107
CC[C@H]1OC(=O)[C@H](C)[C@@H](O[C@H]2C[C@@](C)(OC)[C@@H](O)[C@H](C)O2)[C@H](C)[C@@H](O[C@@H]2O[C@H](C)C[C@H](N(C)C)[C@H]2O)[C@](C)(OC)C[C@@H](C)C(=O)[C@H](C)[C@@H](O)[C@]1(C)O [Clarithromycin],101,101,105,105,100,100,107,108
CCN(CC)CC#CCOC(=O)C(O)(c1ccccc1)C1CCCCC1 (centres undefined) [Oxybutynin],97.2,99.9,101,102,109,103,104,101
O=C(O)/C=C/c1ccc(Cn2ccnc2)cc1 [Ozagrel HCl],103,102,102,96.7,90.2,96.8,104,97.8
CC(O)(P(=O)(O)O)P(=O)(O)O [Etidronate],95.8,96.9,99.7,109,95.1,96.5,95.9,105
CN(C)CCC(c1ccc(Cl)cc1)c1ccccn1 (centres undefined) [Chlorpheniramine Maleate],87.2,101,98.4,117,101,114,105,121
CCCNCC(O)COc1ccccc1C(=O)CCc1ccccc1 (centres undefined) [Propafenone],97.1,105,108,105,107,102,110,103
CC1=C(/C=C/C(C)=C/C=C/C(C)=C\C(=O)O)C(C)(C)CCC1 [Isotretinoin],103,102,105,111,116,104,107,112
